Among the data in PubChem BioAssay AID2314 (National Center for Advancing Translational Sciences (NCATS), 2010) are max response values, retold here.

“And” between values parts separate entries of the source, which are not always exact repeats. Identical values can stand only once. The campaign covered roughly 300,000 compounds. About 37,000 (12%) were called active. The entries come from a sample that favours actives as a whole. A number with no mark means an inactive call. Rule as the data show it: active = max response mostly above about 13% (no sharp cut-off); inactive = mostly below about 14%.

A short description of the assay: Cycloheximide Counterscreen for Small Molecule Inhibitors of Shiga Toxin. Also: read at 38.3 µM for the half of the compounds with a filed dose; 0% is about no effect. Particulars: cell reporter, cycloheximide protein synthesis inhibition counterscreen; stronger effect = higher value. On the technique in general: The purpose of a counterscreen is to sort out artefacts and off-target activity.
In the case of `CCN1C(=NCc2ccc(OC)cc2)N[C@@H](CCc2ccccc2)[C@H](C(=O)NCc2ccc(OC)cc2)[C@H]1C`, the max response was -3.38% and 1.66%. Consider `COC(=O)Cn1nc(-c2ccccc2)c2cc(Cl)ccc21`, for which the max response is -2.04%. On to `CC(=O)Nc1ccc(-c2cn3cccnc3n2)cc1`, for which the max response was 25.4% (active). As for `CC[C@H](C)[C@H](NC(=O)[C@H](Cc1ccc(O)cc1)NC(=O)[C@@H](NC(=O)[C@H](CCCN=C(N)N)NC(=O)[C@@H](N)CC(=O)O)C(C)C)C(=O)N[C@@H](Cc1cnc[nH]1)C(=O)N1CCC[C@H]1C(=O)N[C@@H](Cc1ccccc1)C(=O)O`, the max response was 16%. As for `Oc1ccc(CNc2ccccc2O)cc1`, the max response was 35.8% (active).

For the compound `COC(=O)c1c(NC(=O)CCCC(=O)O)sc2c1CCCCC2`, the max response was 1.25%. In the case of `Cn1c(=O)c2sccc2n(Cc2ccc(Br)cc2)c1=O`, the max response was -2.03%. As for `CCOC(=O)c1c(-c2ccc(-c3ccccc3)cc2)csc1NC(=O)CCC(=O)O`, the figure is -2.27%; as for `CCOc1ccc(Br)cc1S(=O)(=O)Nc1ccc(C(=O)OC(C)C(=O)N(C)c2ccccc2)cc1` (stereo not given), 0.522%.

With `CCN(CC)CCN(C(=O)c1cc(Cl)sc1Cl)c1nc2cc3c(cc2s1)OCO3`, the max response is 11.7%. As for `Cc1nnc(SC(C)C(=O)Nc2ccc(S(=O)(=O)NC3CCCCC3)cc2)s1` (stereo not given), the figure is -4.95%; as for `CCC1CCCCN1C(=O)CSc1nc(C)cc(C)n1` (stereo not given), 0.953%. Take `C[C@@H]1CC[C@@]2(OC1)O[C@H]1C[C@H]3[C@@H]4CC=C5C[C@@H](O)[C@H](O)C[C@]5(C)C4CC[C@]3(C)[C@H]1[C@@H]2C` (stereo not given in full): the max response is -6.07%. With `O=C(CSc1nc2ccccc2o1)N1CCN(c2ccc(Cl)cc2)CC1`, the max response was 3.68%. With `COC(C[C@@H](O)[C@H](C)[C@H](O)COCc1ccccc1)OC`, the max response is 5.98%.

In the case of `Cc1ccc(S(=O)(=O)N(CC(=O)N2CCc3ccccc3C2)c2cccc(Cl)c2)cc1`, the max response is -3.56%. Take `Cc1noc(C)c1S(=O)(=O)Nc1cc(C(F)(F)F)ccc1N1CCOCC1`: the max response is 1.06%. On to `Nc1scc(-c2ccncc2)c1Cl`, for which the max response is 26% (active). As for `O=C(CCCCCn1c(=S)[nH]c2ccsc2c1=O)NC1CCCCC1`, the figure is -3.34%; as for `COc1ccccc1NC(=O)CCN1CCN(c2ccc(Cl)cc2)CC1`, -0.528%; as for `O=C(NCc1ccccc1)C1=C[C@@H](c2ccc(C(F)(F)F)cc2)C[C@@H](OCc2ccc(CO)cc2)O1`, 6.43%. As for `CCCc1ccc(OCC(O)CN2CCN(CCO)CC2)cc1` (stereo not given), the figure is -1.67%.

In the case of `CCn1c(SCc2ccccc2)nc2cc(OC)c(OC)cc2c1=O`, the max response was 0.431%. As for `COc1ccc(/C=N/NC(=O)c2cccc(C(F)(F)F)c2)cc1`, the figure is 6.57%; as for `COc1ccccc1-n1nnnc1S(=O)(=O)Cc1ccc(Cl)cc1`, 16.8% (active); as for `O=C(CN1C(=O)c2ccccc2S1(=O)=O)NC1CCCCC1`, 3.93%. On to `Cc1ccc(-c2cc(C(=O)N3CCc4ccccc4C3)no2)cc1`, for which the max response is 10.4%. As to `CC(=O)NCCC(=O)Nc1nc(C)c(Cc2ccc3c(c2)OCO3)s1`, the max response was 11.6%. As for `CCSc1ncc(Cl)c(C(=O)Nc2cc(C)ccc2C)n1`, the figure is -0.976%; as for `Cc1[nH]n(-c2ccc([N+](=O)[O-])cc2)c(=O)c1C=NCCN1CCN(C(=O)c2ccccc2F)CC1`, -3.41%.

Consider `c1ccc(-c2ccc(OCCN3CCOCC3)cc2)cc1`, for which the max response was 47.6% (active). Take `CCOC(=O)c1c(NC(=O)CCCN2CCOCC2)sc2c1CC(C)(C)OC2`: the max response was 12.6%. For the compound `O=C(N/N=C/c1cc(Cl)cc([N+](=O)[O-])c1O)C(O)(c1ccccc1)c1ccccc1`, the max response was -1.36%. As for `COc1ccc(SCc2noc(C(=O)NCC3CCCO3)c2C(=O)O)cc1` (stereo not given), the figure is -3.22%. As for `C/C=C/c1ccc(OCCCCN2CCC(C)CC2)c(OC)c1`, the figure is 0.514%; as for `Cc1cc(OC(=O)c2ccc(OC(C)C)cc2)c([N+](=O)[O-])c(=O)[nH]1`, 10.8%. As for `COc1cc(/C=N/NC(=O)c2ccccc2)ccc1OS(=O)(=O)c1ccccc1`, the figure is 10%. Turning to `CC1(C)CCSC(/C=C/c2ccccc2)=N1`, the max response is 32.8% (active). With `O=C(NCc1ccccc1)C(=O)NCC1OCCN1S(=O)(=O)c1ccc(Br)cc1` (stereo not given), the max response is 9.31%. As for `O=C(Nn1cnc2ccccc2c1=O)c1ccccc1`, the figure is 18%; as for `Cc1ccccc1N(C(=O)CNC(=O)c1cccs1)C(C(=O)NC1CCCC1)c1ccncc1` (stereo not given), -8.35%; as for `Cc1ccc(NC(=O)OCc2cncs2)cc1`, 28.5% (active).

Consider `COC(=O)Cn1cnc2scc(-c3ccc(C)c(C)c3)c2c1=O`, for which the max response was -2.51%. As for `CC(C)NC(=S)NN=C1CCCCCCCCCCC1`, the figure is 16.4%; as for `Cc1cc2ccccn2c1C(=O)c1cccc(S(=O)(=O)N2CCOCC2)c1`, -0.598%; as for `FC(F)(F)c1nnc2sc(-c3ccco3)nn12`, -1.25%. Consider `CC(C(=O)NC1CCS(=O)(=O)C1)N1C(=O)/C(=C/c2ccc(Cl)cc2)SC1=S` (stereo not given), for which the max response was 16.6%. As for `CCOc1ccccc1NC(=S)NC(=O)CCc1ccccc1`, the figure is 1.38%; as for `Cc1ccsc1/C=C1\SC(N2CCOCC2)=NC1=O`, 32.7% (active). On to `Cc1nn(-c2ccccc2)c(-n2cccc2)c1C(=O)O`, for which the max response is -4.68%. `CCOC(=O)/C(=N\Nc1ccccc1[N+](=O)[O-])c1csc(Nc2ccccc2)n1`: the max response was 11.6%. Regarding `Cc1ccc(N2C(=O)C3C4C=CC(CC4)C3C2=O)cc1Br` (stereo not given), the max response was 0.748%. With `COc1ccccc1CCCNC(=O)C1CCC(=O)N(CCN2CCOCC2)C1` (stereo not given), the max response is -2.68%. As for `N#C/C(=C(/O)COc1cccc2ccccc12)c1nc2ccccc2[nH]1`, the figure is 2.08%; as for `Cn1c(N2CCOCC2)c(C=O)c2ccccc21`, -2.7%.

Consider `COc1ccc([N+](=O)[O-])cc1NCC(=O)c1ccc(C)cc1`, for which the max response is 20.4%. For the compound `COc1ccc(N2C(=O)CN=C2Nc2cccc(C)c2C)cc1OC`, the max response was 1.91%. As for `CCn1c(SCC(=O)NC2CCCC2)nnc1-c1ccoc1C`, the figure is -1.45%; as for `CC(C(=O)NC1CCCCC1)N1C(=O)c2cccc3cccc1c23` (stereo not given), 11.1%; as for `Cc1cccc(NC(=S)Nc2ccc(Br)cc2)c1`, 18.4%. As for `COc1ccc(Cl)cc1-n1c(=S)sc2c(=O)n(-c3ccc(F)cc3)c(SCC(=O)O)nc21`, the max response was 0.929%. Turning to `Cn1nnnc1SCC(=O)Nc1nc2ccccc2s1`, the max response is 28.7% (active). As for `CN(CCC1CCOCC1)C(=O)CC1C(=O)NCCN1Cc1cccc(F)c1` (stereo not given), the figure is -2.83%. For `COc1cccc(/C=N/Nc2cc(C)nc(-c3ccccc3O)n2)c1O`, the max response was 28.6% (active). As to `COc1cccc(NC(=O)CC(c2ccc(OC(C)C)cc2)c2ccccc2OC)c1` (stereo not given), the max response is 2.51%. As for `COc1ccc(-n2cnc3cc(NCc4ccco4)ccc32)cc1`, the figure is 20.3%; as for `CCCc1cc(=O)oc2c(C)c(OCC(=O)N3CCC(C(=O)O)CC3)ccc12`, -2.94%.

For `O=C(NCCOc1ccccc1Cl)C(=O)Nc1ccccc1`, the max response is -6.33%. As for `CCOC(=O)c1c(CN(C)C)n(-c2ccccc2)c2cc(Br)c(O)cc12`, the figure is -1.63%. Regarding `COc1ccc2occ(C(=O)c3ccc(N=C(C)N(C)C)cc3)c2c1`, the max response was 28.3% (active). With `CC(C)CN(CC(C)C)CC(O)CN(c1ccccc1)S(=O)(=O)c1ccccc1[N+](=O)[O-]` (stereo not given), the max response was 3.27%. As for `COc1ccc2c(c1)C=CC1(O2)N(CCO)c2ccccc2C1(C)C` (stereo not given), the figure is 26% (active); as for `CCn1cc(C(=O)N2CC=C(c3ccccc3)CC2)c(=O)c2ccc(C)nc21`, 7.37%. As for `COc1cc2c(cc1NC(=O)COC(=O)/C=C/c1ccccc1)oc1ccccc12`, the figure is 0.0459%.

For the compound `Cc1nc2cc(NC(=O)NC3CC3)ccc2n1C`, the max response was 20.8% (active). Regarding `CCCn1c(C)cc(C(=O)COC(=O)c2c(C)nn(-c3ccccc3)c2C)c1C`, the max response was 32.3% (active).

As for `CC(=O)Oc1cc2c(C(=O)NCCN3CCOCC3)c(C)oc2c2ccccc12`, the max response is 23.5% (active). Consider `Cc1nc(NC(=O)C23CCC(C)(C(=O)O2)C3(C)C)sc1C` (stereo not given), for which the max response was -1.47%. As for `Cc1noc(C)c1COc1cccc(C(=O)Nc2cccnc2)c1`, the figure is -2.49%. With `CC(Oc1cccc(Cl)c1)C(=O)NC1CC(C)(C)NC(C)(C)C1` (stereo not given), the max response was -2.91%.

For `COc1cc(/C=N/n2c(C)n[nH]c2=S)ccc1OCc1ccccc1`, the max response is 25.8% (active). For `O=C(NCc1ccccn1)c1cc(Br)ccc1Cl`, the max response was 17.7%.

Take `O=C1c2ccccc2NC(c2ccccn2)N1NS(=O)(=O)c1ccccc1` (stereo not given): the max response was 3.3%. As for `O=C1OC2(CCCCC2)CC2=C1C1O[C@](c3ccsc3)(Cc3ccccc31)O2`, the figure is -3.19%; as for `CC(C)(C)NC(=O)NC(=O)COC(=O)Cc1c(F)cccc1Cl`, 6.65%.

Take `Cc1nnsc1C(=O)NCc1c(F)cccc1Cl`: the max response was 8.44%.

As to `Cc1ccc(-c2cn(S(=O)(=O)c3cccc([N+](=O)[O-])c3)nc2N)cc1`, the max response was -2.07%. In the case of `Cc1cc(C)cc(NC(=O)CSc2ccccc2)c1`, the max response is 18.6% (active). For the compound `CN(CCN1CCOCC1)Cc1nc(-c2ccc3c(c2)OCO3)no1`, the max response is 8.52%. As for `COc1ccc(C(=O)NC(=S)NNC(=O)CCc2ccccc2)cc1`, the figure is 10.3%.
